Methyltransferases = Primary Screen for Target Class Profiling of Small Molecule Inhibitors of Methyltransferases | 25,000 compounds, 3.9% hits | calls only at 40 µM | purified enzyme, MTase-Glo SAH luminescence; active compounds read low; call rule not given here
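Each enzyme was reacted with SAM and its substrate, with compounds tested once at 40 uM; SAH formed was read by MTase-Glo luminescence.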
Calls only; i = inactive; + = active, no number; ! = a repeat was not active. This is one part of a sample in which hits are shown more often than they occur.

SMILES | Methyltransferases
COc1cc2c(=O)[nH]c3c(C(=O)NCc4ccc5c(c4)OCO5)sc(=S)n3c2cc1OC | i
Cc1cc2c(cc1CC(=O)c1sccc1S(=O)(=O)Nc1onc(C)c1Cl)OCO2 | +!
Cc1ccc(CN2C(=O)c3cc(-c4ccco4)nn3CC2(C)C(=O)NC2CCC(C)CC2)cc1 (stereo not given) | i
c1cc(OCCN2CCCCC2)cc(-c2n[nH]c3ccc(-c4ncn[nH]4)cc23)c1 | +
COc1cc(-c2cc(-c3cccc(O)c3)cnc2N)cc(OC)c1OC | i
CC(=O)Nc1ccc(NC(=O)c2cccc(CN3CCCC(C#N)C3)c2)cc1 (stereo not given) | i
COc1ccccc1CNC(=O)CCc1nnc2n(CC(C)C)c(=O)c3ccccc3n12 | i
CN1CCN(CCCNC(=O)CCc2nnc3n(Cc4ccccc4Cl)c(=O)c4ccccc4n23)CC1 | i
O=C(O)CSc1cc(NS(=O)(=O)c2ccc(Br)cc2)c2ccccc2c1O | +
CN1C(=O)c2ccccc2NC(=O)[C@]12O[C@@H]2c1cccc(O)c1 | i
C=C1CC[C@@H]2[C@](C)(CO)[C@H](O[C@@H]3O[C@H](CO)[C@@H](O)[C@H](O)[C@H]3O)CC[C@@]2(C)[C@@H]1C/C=C1/C(=O)OC[C@H]1O | i
CCC(C)NC(=O)c1ccc2c(=O)n(C)c3nn(Cc4ccc(F)cc4)c(=O)n3c2c1 (stereo not given) | i
O=C(CCCc1nnc2n3nc(-c4ccccc4)nc3c3ccccc3n12)N1CCN(c2ccc(F)cc2)CC1 | i
CCC1c2ccc(C)n2CCN1C(=O)Nc1cc(Cl)c(OC)cc1OC (stereo not given) | i
O=C(c1ccncc1)N1CCC(Nc2cccnc2)C1 (stereo not given) | i
CC1CCC(NC(=O)C2(C)Cn3c(cc4occc43)C(=O)N2Cc2ccc(F)cc2)CC1 (stereo not given) | i
C=CC(C)(O)CC/C=C(\C)C(=O)O[C@@H]1[C@@H](O)[C@H](OC(C)(C=C)CC/C=C(\C)C(=O)O[C@@H]2O[C@H](CO)[C@@H](O)[C@H](O)[C@H]2O)O[C@H](CO)[C@H]1OC(=O)/C(C)=C/CCC(C)(O)C=C (stereo not given in full) | i
CC(C)c1ccc(N2C(=O)c3cc4sccc4n3CC2(C)C(=O)NC2CCCCC2C)cc1 (stereo not given) | i
O=C(NCc1ccc2c(c1)OCO2)c1n[nH]nc1Nc1ccc(Cl)cc1 | i
CC(C)n1c(=O)c2ccc(C(=O)NC3CCCCC3)cc2n2c(=O)n(CC(=O)N(C)c3ccccc3)nc12 | i
OC[C@@]1(O)CO[C@H](OC[C@H]2O[C@@H](OCCc3ccccc3)[C@H](O)[C@@H](O)[C@@H]2O)[C@@H]1O | i
C=C1C(=O)OC2/C=C(\C)CC/C=C(\C=O)C(OC)C(OC(=O)C(C)CC)C12 (stereo not given) | +
CC/C(=C(\c1ccccc1)c1ccc(OCCN(C)C)cc1)c1ccccc1 | i
COc1ccccc1CN1C(=O)c2cc3ccccc3n2CC1(C)C(=O)NC1CCCCC1 (stereo not given) | i
COc1cccn(CC(=O)N2CCN(c3ccccc3C#N)CC2)c1=O | i
SMILES | Methyltransferases
C[C@](Cc1ccc(O)c(O)c1)(NN)C(=O)O | +
Cc1ccc(N2C(=O)c3cc4occc4n3CC2(C)C(=O)NC2CCC(C)CC2)cc1 (stereo not given) | i
CCN(CC)c1ccc(NS(=O)(=O)c2ccc3[nH]c4c(c3c2)CCCC4)c(C)c1 | i
CC(C)CCN1C(=O)c2c(-n3cccc3)c3cc(F)ccc3n2CC1(C)C(=O)NC1CCCCCC1 (stereo not given) | i
C/C(=C\CCC(C)(C)O)CCO[C@@H]1O[C@H](CO[C@@H]2O[C@@H](C)[C@H](O)[C@@H](O)[C@H]2O)[C@@H](O)[C@H](O)[C@H]1O | i
OC1COC(OCC2OC(OCCc3ccccc3)C(O)C(O)C2O)C(O)C1O (stereo not given) | +
CCOC(=O)c1oc2cc3sc(N4CCCCC4)nc3cc2c1C | i
Cc1ccccc1NC(=O)Cn1nc2n(CC(C)C)c(=O)c3ccc(C(=O)NCC(C)C)cc3n2c1=O | i
CC(CCc1ccccc1)NC(=O)CCn1ccc2cc(S(=O)(=O)N3CCCCC3)ccc21 (stereo not given) | i
Cc1cccc(NC(=O)N2CCn3cccc3C2Cc2ccccc2)c1 (stereo not given) | i
O=C(Nc1ccc(F)cc1)N1Cc2c(sc3c2CCCC3)-n2cccc2C1c1cccc(F)c1 (stereo not given) | i
CN1CCCN(CC(=O)N2CCCC(c3ccc(C(=O)O)cc3)C2)CC1 (stereo not given) | i
COc1ccc(-c2cc(C(=O)Nc3ccc4c(c3)C(=O)N(C)C3=NCCN34)c3ccccc3n2)cc1 | i
CCCn1c(=O)c2ccc(C(=O)NC(C)CC)cc2n2c(=O)n(Cc3cccc(C)c3)nc12 (stereo not given) | i
CN1CCN(Cc2ccc(NC(=O)Nc3ccc(Oc4cc(NC(=O)C5CC5)ncn4)cc3)cc2C(F)(F)F)CC1 | +
Cc1cc2c(cc3n2CC(C)(C(=O)NC2CCCCCC2)N(C2CCCc4ccccc42)C3=O)o1 (stereo not given) | i
CCc1cccc(N2C(=O)c3c(C(=O)OC)ncn3CC2(C)C(=O)NC2CCCC2)c1 (stereo not given) | i
COCCn1nc2n(c1=O)CCC1(CC2)CCN(C(=O)CC(C)(C)C)CC1 | i
Cn1cc(-c2ccc(F)c(C(F)(F)F)c2)nc1C1CCN(c2ncnc3[nH]ncc23)CC1 | +
Cc1ccc(Cl)cc1N1C(=O)c2cc3occc3n2CC1(C)C(=O)NC1CCCCCC1 (stereo not given) | i
Cc1ccc2c(c1)c(=O)[nH]c1c(C(=O)NCc3ccc4c(c3)OCO4)sc(=S)n12 | +
COc1cccc(CNC(=O)Cn2nc3n(Cc4ccc(C)cc4)c(=O)c4ccccc4n3c2=O)c1 | i
CCCn1c(=O)c2ccc(C(=O)NC3CCCC3)cc2n2c(=O)n(CC(=O)Nc3cccc(F)c3)nc12 | i
CC1(C)CC[C@]2(C(=O)O)CC[C@]3(C)C(=CCC4[C@@]5(C)C[C@@H](O)[C@H](O)C(CO)(CO)C5CC[C@]43C)C2[C@@H]1O (stereo not given in full) | +
O=C(Nc1ccc(F)c(Cl)c1)N1CCn2cccc2C1Cc1ccccc1 (stereo not given) | +
SMILES | Methyltransferases
COc1ccc(CCN(C)CCCOc2nsc(-c3ccccc3)n2)cc1OC | +
COc1ccc(OC)c2c1cc1n2CC(C)(C(=O)NC2CCCCC2)N(Cc2ccc(F)cc2)C1=O (stereo not given) | i
O=C(Cn1nc2n(CCc3ccccc3)c(=O)c3ccccc3n2c1=O)NCc1ccc(Cl)cc1 | i
C=C1C(=O)O[C@@H]2/C=C(\C)CC/C=C(\C)CC[C@@H]12 | i
COc1ccc(NC(=O)N2CCn3cccc3C2C)c(OC)c1 (stereo not given) | i
CN1C(=O)c2cc(C(=O)NCc3cccc(Cl)c3)nn2CC1(C)C(=O)NCc1ccc(F)cc1 (stereo not given) | i
COc1ccc(CCNC(=O)c2cc3n(n2)CC(C)(C(=O)NC2CCCC2)N(C)C3=O)cc1OC (stereo not given) | i
O=C(CCn1ccc2cc(S(=O)(=O)N3CCCCC3)ccc21)NCc1cccc(F)c1 | i
C=CC(=O)Nc1cccc(Nc2nc(Nc3ccc(N4CCN(C(C)=O)CC4)cc3OC)ncc2C(F)(F)F)c1 | i
COc1ccc(NC(=O)N2CCn3c(C)ccc3C2C(C)C)cc1 (stereo not given) | i
O=S(=O)(NCCc1ccc(Cl)cc1)c1ccc2[nH]c3c(c2c1)CCCC3 | i
Cc1ccc(CN2C(=O)c3ccc(-c4ccccc4)n3CC2(C)C(=O)NC2CCC(C)CC2)cc1 (stereo not given) | i
